Experimental data published in PubChem BioAssay AID488841 (Sanford-Burnham Center for Chemical Genomics, 2010).
In all, about 1,400 compounds went through this assay and about 380 (27%) were called active.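 Rule for the calls: active = mean inhibition above 50% across duplicate retests at 10 µM; inactive = the rest.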 The list shows a part of the results.

Assay: yeast NALP1 reporter signal suppression – S. cerevisiae, luminescence, single concentration, NALP1 inhibitor project, confirmation (AID 488841);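 note: plate controls were DMSO in galactose medium for no effect and cells in plain SD medium for full effect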
Conditions: S. cerevisiae NALP1/ASC/Caspase-1 reporter, beta-gal luminescence; at 10 µM; stronger effect = higher value

SMILES	inhibition
CCn1c(COc2ccccc2C)nnc1SCC(=O)N1CCN(c2ccccc2)CC1	20.6% (inactive)
COc1ccccc1OCC(=O)NCCSCc1cccc(Cl)c1	59.4% (active)
COc1ccc(C2=C/C(=C/c3cccnc3)C(=O)O2)cc1OC	40.3% (inactive)
CCOC(=O)c1c(/N=C/c2cc(OC)cc([N+](=O)[O-])c2O)sc(C)c1C	44.5% (inactive)
O=[N+]([O-])c1ccc(-n2nnnc2-c2ccccc2)cc1	0.15% (inactive)
CCC(C)c1ccc(OCCn2ccnc2)cc1 (stereo unspecified)	58.6% (active)
C=CCc1ccc(OCCCOc2ccc(C)cc2OC)c(OC)c1	30.9% (inactive)
O=C(CC(O)(C(F)(F)F)C(F)(F)F)Nc1ccc(Cl)c(Cl)c1	98.8% (active)
CCN(CC)S(=O)(=O)c1cccc(C(=O)N[C@H](C(=O)O)C(C)C)c1	33.2% (inactive)
Cc1ccccc1OCCCSc1nc2ccccc2[nH]1	63% (active)
COc1cccc(CNc2ccc3c(c2)CCC3)c1	34.2% (inactive)
CC(C)(C)C1=CC(=O)C(=O)C(C(C)(C)C)=C1	20% (inactive)
O=C(NCC1CCCO1)C(c1cccs1)N(Cc1cccs1)C(=O)Cn1nnc(-c2cccs2)n1 (stereo unspecified)	28.1% (inactive)
CC(C)C(NC(=O)CN1C(=O)c2ccccc2S1(=O)=O)C(C)C	21.5% (inactive)
COc1ccccc1OCCCCN1CCN(c2ccccc2OC)CC1	17.7% (inactive)
CCc1cccc(CC)c1NC(=S)NCCc1c(C)[nH]c2ccccc12	37.9% (inactive)
Cc1cccc(NC(=O)c2ccc(C3SCC(=O)N3CCc3ccccc3)cc2)c1C (stereo unspecified)	48.8% (inactive)
Cc1n[nH]c(C)c1S(=O)(=O)N1CCN(C2CCCCC2)CC1	16.5% (inactive)
CN1c2ccccc2Sc2cc(N)ccc21	94% (active)
COc1ccccc1NC(=O)C1=C(C)NC(=O)NC1c1cccs1 (stereo unspecified)	27.1% (inactive)
CC(C)C(=O)N(Cc1ccccc1)c1ccccn1	19.8% (inactive)
CCCCn1cnc2c1c(=O)[nH]c(=O)n2CCCC	21.8% (inactive)

SMILES	inhibition
O=C(CN1CCCCC1)Nc1cccc(Oc2ccccc2)c1	25.9% (inactive)
O=C(Nc1ccc(-c2nc3ccccc3s2)cc1)C1=COCCO1	25.9% (inactive)
c1csc(CNc2nc3ccccc3n2CCN2CCOCC2)c1	33.5% (inactive)
CCOc1cc(/C=N/NC(=O)c2nn(C)cc2Br)ccc1OCc1ccccc1Cl	20.8% (inactive)
CS(=O)(=O)N1CCC(C(=O)Nc2ccc3c(c2)OCO3)CC1	30.6% (inactive)
Cc1nn(-c2ccccc2)c(Cl)c1/C=C(\C#N)C(=O)NC(C)C	55.2% (active)
CCc1ccc(OCCNC(=O)OCc2ccccc2)cc1	48.8% (inactive)
CCCNC(=O)c1nnsc1S(=O)c1ccc(Cl)cc1 (stereo unspecified)	99.3% (active)
COc1cccc(CN(C)CC(=O)Nc2cccc(S(N)(=O)=O)c2)c1OC	33.9% (inactive)
O=C(Nc1ccc(F)cc1)c1cccnc1N1CCCCC1	34.8% (inactive)
C(#Cc1ccc(C#CCN2CCCC2)cc1)CN1CCCC1	17.6% (inactive)
Cc1cccc2sc(N(CCCN(C)C)C(=O)CCS(=O)(=O)c3ccccc3)nc12	69.6% (active)
Fc1ccc(Nc2ccnc(Nc3ccc(F)cc3)n2)cc1	29.5% (inactive)
Cc1ccc(C(=O)/C=C/c2ccc3c(c2)OCO3)o1	23.9% (inactive)
CC1(C)Cc2c(c(N3CCOCC3)nc3sc4c(NCCN5CCOCC5)nnnc4c23)CS1	27.2% (inactive)
CSc1ccc(/C=C/C(=O)c2ccc(O)cc2)cc1	61.5% (active)
COc1ccc(CNCCC(c2ccc(F)cc2)c2ccc(OC)cc2)cc1 (stereo unspecified)	65.8% (active)
O=C(Nc1ccc(Cl)c(Cl)c1)c1ccncc1	49.2% (inactive)
Cc1cc(C)cc(-n2nnc(C(=O)NCc3ccccc3)c2N)c1	34.6% (inactive)
C1CCC(C(CC2CCCCN2)C2CCCCC2)CC1 (stereo unspecified)	54.6% (active)
OCCNc1c2ccccc2nc2c(F)c(F)c(F)c(F)c12	34.6% (inactive)
Nc1c(Cl)ncnc1N/N=C/c1ccccn1	71.3% (active)

SMILES	inhibition
Cc1ccc(-c2nc3cnccn3c2Nc2c(C)cccc2C)o1	58.9% (active)
C=CCNC(=S)N/N=C(\C)c1ccccn1	57.5% (active)
CSc1nc(C)cc(OCCO)n1	27.2% (inactive)
COc1ccc(Cc2ccc(OC)c(N)c2)cc1N	36.5% (inactive)
CCCc1cc(C(=O)Nc2cccc(Cl)c2)no1	67.2% (active)
C#CCN(C)CCCOc1ccc(Cl)cc1Cl	55.1% (active)
O=C(/C=N/O)Nc1cccnc1	19.7% (inactive)
O=[N+]([O-])c1cc(Cc2ccccc2)cc(C=Nc2ccc(N3CCOCC3)cc2)c1O	47.5% (inactive)
CCCCNC(=O)COC(=O)c1ccc(Cl)c(S(N)(=O)=O)c1	25.9% (inactive)
N#CCc1c(C#N)c(N)nc(N2CCN(Cc3ccc4c(c3)OCO4)CC2)c1C#N	27.2% (inactive)
CN(C)CCCN(C(=O)CCS(=O)(=O)c1ccccc1)c1nc2cc3c(cc2s1)OCO3	61.2% (active)
CC(C)NC(=O)CCCOc1ccc(Cl)cc1Cl	54.9% (active)
CS(=O)(=O)N(Cc1ccccc1)c1ccc(C(=O)Nc2cccnc2)cc1	19.7% (inactive)
Cc1cc(C)c(S(=O)(=O)Nc2cc(SCC(=O)O)c(O)c3ccccc23)cc1C	22.2% (inactive)
CC1=NNC(=O)/C1=C\c1cn(-c2ccccc2)nc1-c1cccs1	62.4% (active)
O=S(=O)(Nc1ccc(-n2cccc2)cc1)c1ccc(Cl)cc1Cl	52.4% (active)
CCOC(=O)c1[nH]c2ccc(Br)cc2c1NC(=O)CCN1CCC(C)CC1	32.4% (inactive)
O=C(Cn1c(=O)oc2ccccc21)Nc1ccc(Cl)cc1	33% (inactive)
CN1C(=O)CSc2ccc(NC(=O)N3CCN(c4ccccn4)CC3)cc21	24% (inactive)
CCCCCCCCNC(C)C(O)c1ccc(SC(C)C)cc1 (stereo unspecified)	46.5% (inactive)
COc1ccc(OC)c(N/C(=N/C(=S)Nc2ccccc2)Nc2nc(C)cc(C)n2)c1	30.3% (inactive)
O=c1cc(-c2ccccc2)[nH]c2nc3ccccc3n12	39.5% (inactive)
